Hit rate of the full screen: of about 400,000 compounds, about 2,100 (0.53%) were called active. Not shown: some 14% with an inconclusive outcome. How the calls were made is not given here. The entries come from a sample that favours actives as a whole.
Biological target: Ataxin-2 (Homo sapiens) (UniProt Q99700)
Assay: qHTS for Inhibitors of ATXN expression.
Format: functional

Sequence of Ataxin-2 (Homo sapiens) (Q99700 whole entry): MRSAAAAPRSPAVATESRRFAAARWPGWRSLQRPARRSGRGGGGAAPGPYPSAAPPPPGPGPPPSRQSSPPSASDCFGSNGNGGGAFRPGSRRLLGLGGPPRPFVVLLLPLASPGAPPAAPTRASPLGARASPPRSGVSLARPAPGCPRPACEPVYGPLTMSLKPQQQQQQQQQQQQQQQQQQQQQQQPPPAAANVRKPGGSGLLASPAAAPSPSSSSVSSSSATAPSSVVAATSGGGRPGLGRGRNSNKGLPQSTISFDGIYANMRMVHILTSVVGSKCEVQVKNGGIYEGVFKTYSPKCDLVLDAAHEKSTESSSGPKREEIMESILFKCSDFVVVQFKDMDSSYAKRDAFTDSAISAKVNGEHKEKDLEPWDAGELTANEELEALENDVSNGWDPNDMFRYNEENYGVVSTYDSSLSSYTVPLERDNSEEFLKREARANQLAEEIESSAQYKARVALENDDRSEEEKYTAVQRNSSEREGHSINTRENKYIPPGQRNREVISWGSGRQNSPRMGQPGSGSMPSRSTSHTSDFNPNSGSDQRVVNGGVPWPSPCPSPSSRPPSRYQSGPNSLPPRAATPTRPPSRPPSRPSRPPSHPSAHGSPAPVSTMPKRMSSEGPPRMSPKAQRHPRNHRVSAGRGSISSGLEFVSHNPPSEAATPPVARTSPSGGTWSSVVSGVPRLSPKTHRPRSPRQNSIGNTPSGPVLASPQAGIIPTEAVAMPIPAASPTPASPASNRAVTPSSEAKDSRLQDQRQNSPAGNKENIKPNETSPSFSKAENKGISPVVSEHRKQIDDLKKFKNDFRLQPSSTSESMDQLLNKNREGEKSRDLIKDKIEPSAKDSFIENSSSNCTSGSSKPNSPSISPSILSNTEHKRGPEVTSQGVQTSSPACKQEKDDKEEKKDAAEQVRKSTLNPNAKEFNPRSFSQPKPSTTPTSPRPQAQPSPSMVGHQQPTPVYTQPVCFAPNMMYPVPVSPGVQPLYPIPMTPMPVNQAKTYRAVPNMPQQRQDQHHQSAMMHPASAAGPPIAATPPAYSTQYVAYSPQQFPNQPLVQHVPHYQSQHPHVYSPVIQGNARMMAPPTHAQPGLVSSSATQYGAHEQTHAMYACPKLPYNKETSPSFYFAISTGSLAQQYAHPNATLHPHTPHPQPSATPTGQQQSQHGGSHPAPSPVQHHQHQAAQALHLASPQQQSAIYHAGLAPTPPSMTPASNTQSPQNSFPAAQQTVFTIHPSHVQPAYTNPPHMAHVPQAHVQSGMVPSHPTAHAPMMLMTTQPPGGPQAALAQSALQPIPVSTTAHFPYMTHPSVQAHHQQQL

| Compound | Potency |
| --- | --- |
| COc1ccc(Nc2ccnc(Nc3ccc(OC)cc3)n2)cc1 | inactive |
| CCc1cc(=O)oc2c(CN3CCN(C)CC3)c(O)ccc12 | inactive |
| CCOC(=O)c1ccc(N2C(=O)c3[nH]nc(-c4ccccc4)c3C2c2ccc(CC)cc2)cc1 (centres undefined) | 39.8 µM (active) |
| COc1ccc([C@H]2C[C@H](O)[C@@H](n3cc(-c4ccc(F)cc4)nn3)CN2CC2CCCCC2)cc1 | 39.8 µM (active) |
| O=C(N/N=C/C(Br)=C/c1ccccc1)c1ccncc1 | 31.6 µM (active) |
| O=C(NCc1ccccc1Cl)[C@H]1CCCN1C(=O)[C@H]1CCCN1C(=O)c1cccc2ccccc12 | 10 µM (active) |
| Cc1ccc([C@H]2C[C@H](O)[C@@H](n3cc(C4CC4)nn3)CN2Cc2cccs2)cc1 | 35.5 µM (active) |
| Nc1c(S(=O)(=O)c2ccccc2)c2nc3ccccc3nc2n1C1CC1 | inactive |
| Nc1c(C(=O)NCCN2CCOCC2)c2nc3ccccc3nc2n1-c1cccc(F)c1 | inactive |
| CN(Cc1cccs1)c1nc(-c2cccnc2)nc2ccccc12 | inactive |
| COc1ccc2cc(-c3cc(C(=O)OCC(=O)NC4CCS(=O)(=O)C4)c4ccccc4n3)ccc2c1 (centres undefined) | inactive |
| COc1cc(C(Nc2ccccn2)c2ccc3ccc(C)nc3c2O)cc(OC)c1O (centres undefined) | 39.8 µM (active) |
| COc1cccc2[nH]c(C(=O)NCCCN3CCCC3=O)cc12 | inactive |
| CCCCCCCCN1C(=O)[C@H](CC(=O)NCCC(C)C)C[C@@]2(C(=O)OCC)CCCC=C12 | 39.8 µM (active) |
| Cc1ccc(/N=C/c2nc(/C=C/c3cccc([N+](=O)[O-])c3)oc2O)cc1 | 39.8 µM (active) |
| N#CC1=C(N)N2C(=C(C#N)C1c1cccc(Br)c1)Nc1ccccc12 (centres undefined) | inactive |
| CCSc1nnc(NC(=O)CSc2nc3c(cc2C#N)CCCC3)s1 | inactive |
| O=C(CNC(=O)c1ccccc1F)NCc1ccccn1 | inactive |
| Cc1nn(-c2ccccc2)nc1C(=O)NNC(=O)c1cccc2ccccc12 | inactive |
| CC1(C(=O)OCC(=O)Nc2cc(S(=O)(=O)N3CCOCC3)ccc2Cl)CC1(Cl)Cl (centres undefined) | inactive |
| Cc1nc(C/C(=N\N)c2ccc(O)cc2O)cs1 | inactive |
| COc1ccc(OCCCC(=O)ON=C(N)c2ccccc2C)cc1 | inactive |
| C=CCn1c(=O)c(C#N)cc2c(=O)n3ccccc3nc21 | inactive |
| CC(C)CN(CC(C)C)C(S)=Nc1ccc(Cl)cc1 | inactive |
| N#Cc1cnn2c3c(cnc12)C(=O)N1CCc2ccccc2C1C3 (centres undefined) | inactive |
| NC(=S)NN=Cc1nccc2c(N)cccc12 | 8.91 µM (active) |

| Compound | Potency |
| --- | --- |
| COc1ccc(-c2nn(-c3ccccc3)cc2/C=N/N=C(N)N)cc1OC | 39.8 µM (active) |
| Cc1cccc(NC(=O)CNC(=O)Cn2ncc(Cl)c(Cl)c2=O)c1C | 21.2 µM (active) |
| CCC(=O)Nc1c(-c2ccccc2)c(=O)c2ccccc2n1C | inactive |
| NNC(=O)c1sc(-c2ccccc2)cc1N | inactive |
| COC(=O)c1[nH]c2ccc(Br)cc2c1NC(=O)C(C)N1CCN(C2CCCCC2)CC1 (centres undefined) | 39.8 µM (active) |
| COc1ccc(/C=N/NC(=O)Nc2cccc3nsnc23)cc1 | inactive |
| COc1cccc(NC(=O)C2CCOC2=O)c1 (centres undefined) | inactive |
| CC(C)(C)[C@H](N)C(=O)N[C@H]1CCC2C3CC=C4C[C@@H](O)CC[C@]4(C)C3CC[C@@]21C (some centres undefined) | 37.7 µM (active) |
| COc1ccc(C(=O)c2oc3ccc(OC)cc3c2NC(C)=O)cc1 | inactive |
| C[C@@H]1CN([C@@H](C)CO)S(=O)(=O)c2ccc(Br)cc2O[C@H]1CN(C)C(=O)Nc1ccc(C(F)(F)F)cc1 | 35.5 µM (active) |
| O=C1NC[C@@H](Cc2cccc3ccccc23)N(CCc2cc(C(F)(F)F)cc(C(F)(F)F)c2)C1=O | 31.6 µM (active) |
| CCOC(=O)Cn1cc(/C=C/[N+](=O)[O-])c2ccccc21 | 39.8 µM (active) |
| Cc1nn(-c2ccccc2)c(Cl)c1C(=O)NNC(=O)c1ccncc1 | inactive |
| CC(C)(C)c1ccc(C(=O)Nc2cccc3c(=O)[nH][nH]c(=O)c23)cc1 | inactive |
| O=C(Cn1nnc2ccccc2c1=O)Nc1ccc(S(=O)(=O)N2CCOCC2)cc1 | inactive |
| COc1ccc(C(=O)Nc2ccc3ccccc3c2)c(OC)c1 | inactive |
| COc1ccc(-c2ccc3c(N)c(C(=O)Nc4ccc(C)cc4C)sc3n2)cc1OC | inactive |
| Cc1onc(-c2c(Cl)cccc2Cl)c1NC(=O)NNc1ccccn1 | inactive |
| CC(C)Oc1ccc(C(CCNCc2ccc(O)cc2)c2ccccc2)cc1 (centres undefined) | 39.8 µM (active) |
| CC(=O)c1cc2ccc(O)cc2oc1=O | inactive |
| COc1cccc(-c2ccc3c(N)c(C(=O)Nc4ccccc4C)sc3n2)c1 | inactive |
| C1=C(c2ccc(-c3ccccc3)cc2)Nc2ncnn2C1c1ccco1 (centres undefined) | inactive |
| Cc1ccc(Nc2nc(N)nc(CCl)n2)cc1 | 4.74 µM (active) |
| COc1ccc(C)cc1NC(=O)c1sc2ncnc(N3CCN(c4ccccn4)CC3)c2c1C | inactive |
| Cc1ccc(S(=O)(=O)NCCCCCC(=O)NCCc2ccccc2)cc1 | inactive |
| C=C[S+]([O-])c1sc(Cl)c(N2CCOCC2)c1[N+](=O)[O-] (centres undefined) | 15 µM (active) |

| Compound | Potency |
| --- | --- |
| Cc1csc(NC(=O)c2cc(O)nc3ccc(S(=O)(=O)N4CCOCC4)cc23)n1 | inactive |
| CN1C(=O)/C(=N\c2ccc(Cl)cc2)c2c3ccccc3c(O)c3cccc1c23 | inactive |
| O=C(O)/C=C/c1cn(Cc2ccccc2)nc1-c1cccs1 | inactive |
| O=C(CN1C(=O)NC2(CCCCC2)C1=O)Oc1ccc2ccc(=O)oc2c1 | inactive |
| COc1ccc(-c2c(C#N)c(N)nc3c2CCC3)cc1 | inactive |
| COC(=O)c1sc2ccccc2c1NC(=O)c1ccc(S(=O)(=O)N2CCCC(C)C2)cc1 (centres undefined) | inactive |
| CC(C)(C)OC(=O)NCc1ccc(NC(=O)c2[nH]cnc2C(=O)N[C@@H](Cc2ccccc2)C(=O)OCc2ccccc2)cc1 | 35.5 µM (active) |
| CN1C[C@@H]2[C@@H]3C(=O)N(Cc4ccccc4)C(=O)[C@@H]3[C@](Cc3ccccc3)(C1=O)N2C(=O)c1ccc(C(C)(C)C)cc1 | 15.8 µM (active) |
| N=c1c(C(=O)NC2CCCCC2)cc2c(=O)n3ccccc3nc2n1Cc1cccnc1 | inactive |
| C/C(=N\Nc1cccc(C(F)(F)F)c1)c1ccc(O)cc1 | inactive |
| CCOC(=O)c1c(C)[nH]c(C)c1C(=O)COC(=O)c1ccc(S(=O)(=O)C(F)F)cc1 | inactive |
| COc1cc(/C=C2/CCC/C(=C\c3cc(O)c(OC)c(Cl)c3)C2=O)cc(Cl)c1O | 39.8 µM (active) |
| CC(=O)Oc1ccc(N2C(=O)c3cccc4c([N+](=O)[O-])ccc(c34)C2=O)cc1 | inactive |
| Cc1cc2nn(-c3ccc(Cl)cc3)nc2cc1N | inactive |
| Cc1ccccc1Nc1cccc2nonc12 | inactive |
| COC(=O)Cc1c(C(=O)OC)nnn1-c1cccc(C(F)(F)F)c1 | inactive |
| COc1ccc(C(=N)NOC(=O)/C=C/c2ccccc2)cc1 | inactive |
| Cc1c(NC(=O)C(C)OC(=O)c2cccc(S(=O)(=O)N3CCOCC3)c2)c(=O)n(-c2ccccc2)n1C (centres undefined) | inactive |
| O=C(Nc1ncccn1)c1cccc(Cl)c1 | inactive |
| CCCn1c(=O)n(CC(=O)NCC2CCCO2)c(=O)c2c3c(sc21)COC(C)(C)C3 (centres undefined) | inactive |
| C#CCOc1ccc(C2C(C#N)=C(N)Oc3cc(O)ccc32)cc1 (centres undefined) | inactive |
| O=C(/C=C/c1ccc(N2CCC(c3ccccc3)=N2)cc1)c1ccccc1 | inactive |
| COc1cc(/C=C2/C(=N)N3N=C(CC(=O)N4CCOCC4)SC3=NC2=O)ccc1OCc1ccccc1 | inactive |
| Cc1cc(C(=O)Nc2ccc(Cl)c(S(=O)(=O)N3CCOCC3)c2)c2ccccc2n1 | inactive |
| COc1ccc2nc3c(cc2c1)c(NC(=O)C1CCCO1)nn3CC(C)C (centres undefined) | inactive |
| CCN(CC)c1ccc(/C=N\NC(=O)c2cccc3cc[nH]c23)cc1 | inactive |

| Compound | Potency |
| --- | --- |
| CCOc1ccccc1NC(=O)c1cc(SC)ccc1Cl | inactive |
| O=C(Nc1ccccc1C(=O)Nc1ccccc1C(=O)O)c1ccccc1 | inactive |
| C/C(=N\NC(=O)CN1CCN(c2ccc(F)cc2)CC1)c1ccco1 | inactive |
| COCC(C)n1c(SCc2nc(O)c3ccccc3n2)nc2ccccc2c1=O (centres undefined) | inactive |
| CCc1c(-c2ccccc2)nc2nc(C)c(C)nn12 | inactive |
| O=C(c1ccc(Cl)cc1)n1cnc2ccccc21 | inactive |
| Cc1ccccc1N1CCN(C2CCCN(C(=O)CSc3ccccn3)C2)CC1 (centres undefined) | inactive |
| CCc1ccccc1NC(=O)CN(C)C(=O)Cn1ncc(Cl)c(Cl)c1=O | 35.5 µM (active) |
| Fc1cccc(Cl)c1CNc1ccc(N2CCCC2)cc1 | inactive |
| CC(=O)Nc1ccc(-c2ccnc(-c3ccc(NC(C)=O)cc3)n2)cc1 | inactive |
| Cc1cccn2c(=O)c3cc(C(=O)NCC4CCCO4)c(=N)n(CCc4ccccc4)c3nc12 (centres undefined) | inactive |
| CCCNC(=O)c1nnsc1[S+]([O-])c1ccc(Cl)cc1 (centres undefined) | 6.7 µM (active) |
| CN1CCN(c2nc(-c3cccnc3)nc3scc(-c4ccccc4)c23)CC1 | inactive |
| O=c1[nH]c(=O)c2nc3c4ccccc4c4ccccc4c3nc2[nH]1 | inactive |
| CCc1cc(=O)oc2cc(OC(=O)CN3C(=O)NC4(CCCC4)C3=O)ccc12 | inactive |
| CC(=O)NS(=O)(=O)c1ccc(/N=c2\ssc3c2-c2cc(C)ccc2NC3(C)C)cc1 | 39.8 µM (active) |
| COc1ccc(Cn2c(C(=O)O)c(CNCCc3ccco3)c3ccc(C)cc32)cc1 | 31.6 µM (active) |
| Cc1ccc(S(=O)(=O)NCc2c(-c3ccccc3)noc2C)cc1 | inactive |
| Cc1c(Cc2ccccc2)c(=O)oc2cc(O)cc(O)c12 | inactive |
| COC(=O)c1sc(-c2ccc(C(C)(C)C)cc2)cc1NC(=O)/C=C/C(=O)O | 39.8 µM (active) |
| CCCCn1nnnc1C(c1cc2ccccc2o1)N(CCN(C)C)Cc1ccccc1 (centres undefined) | 28.2 µM (active) |
| Cc1ccc(NC(=O)C2OCCc3ccccc32)cc1C (centres undefined) | inactive |
| Clc1ccc(C2=CC(c3ccco3)n3ncnc3N2)cc1 (centres undefined) | inactive |
| O=C(OCCN1C(=O)c2cccc3c(N4CCOCC4)ccc(c23)C1=O)c1ccc(Cl)cc1 | inactive |
| COc1ccc(-c2nnc(C3CCN(S(=O)(=O)c4ccccc4)CC3)o2)cc1 | 26.7 µM (active) |
| COc1ccccc1N1C(=O)CC(N(O)c2ccccc2)C1=O (centres undefined) | inactive |
